Assay results reported in PubChem BioAssay (NCATS).
Where “and” joins values, the source holds several entries; their conditions need not be identical. Equal entries are not always repeated. Inconclusive results are not listed. Some compounds were tested as several samples or in several runs, with calls that do not always agree. Calls of active or inactive are those of the source. Calls come from the whole dose curve; as a rule, active = well fitted curve in the direction sought with a large enough effect; inconclusive = small, poorly fitted or top-dose-only effect, or another doubt; inactive = no such curve, though single readings can be large; an effect the other way counts as inactive or inconclusive.

What was measured:
[1] = tested on: PA-1; assay: Primary qHTS to identify gynecologic anti-cancer compounds using libraries of approved drugs and bioactive compounds (AID 1345084); details: Gynecologic cancer cell panel viability, ATPlite luminescence, 48 h; series mostly up to 57.5 µM; note: nearly all actives have a fitted effect of over 55% in size
Summary of the method: (§1)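 Luminescence from the ATPlite ATP-monitoring reagent indicates viable cell number; lower signal means cytotoxicity. Cells received compound 16 h after seeding and were exposed for 48 h across five concentrations.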

[2] = tested on: SKOV3; assay: as above; details: Gynecologic cancer cell panel viability, ATPlite luminescence, 48 h; series mostly up to 57.5 µM
Summary of the method: as §1

[3] = tested on: Tov-21-G; assay: as above; details: Gynecologic cancer cell panel viability, ATPlite luminescence, 48 h; series mostly up to 57.5 µM
Summary of the method: as §1

[4] = tested on: Tov112D; assay: as above; details: Gynecologic cancer cell panel viability, ATPlite luminescence, 48 h; series mostly up to 57.5 µM
Summary of the method: as §1

[5] = Drug repurposing screens with cells derived from glioblastoma tumor samples (AID 1345199); details: GBM patient neurospheres viability, ATP luminescence, 48 h; note: nearly all actives have a fitted effect of over 40% in size; note: potency is the fitted concentration of half-maximal effect
Summary of the method: (§2)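 Primary testing used CD133+ neurospheres from four GBM patients, seven concentrations, 48 h exposure and ATP-based viability; confirmation added three slower-growing patient lines.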

[6] = tested on: astro; assay: as above; details: viability, ATP luminescence, 48 h; series mostly up to 45.9 µM
Summary of the method: as §2

[7] = at 20 µM (top of the series), tumour line C
[8] = at 21.2 µM (top of the series), tumour line B
[9] = at 21.2 µM (top of the series), tumour line D
[10] = at 45.9 µM (top of the series), tumour line B
[11] = at 45.9 µM (top of the series), tumour line D
[12] = at 46.1 µM (top of the series), tumour line C
[13] = at 46 µM (top of the series), tumour line A
% is set by controls: 0 for no effect and ±100 for the full control effect.

CC(=O)OCC(=O)[C@@]1(O)[C@H](C)C[C@H]2[C@@H]3CCC4=CC(=O)C=C[C@]4(C)[C@@]3(F)[C@@H](O)C[C@@]21C
inactive: Potency [1] | Potency [2] | Potency [3] | Potency [4] | activity, negative = cell killing [5, 7] -1.02% | activity, negative = cell killing [5, 8] -13.3% | activity, negative = cell killing [5, 9] -10.9% | activity, negative = cell killing [5, 10] 1.42% | activity, negative = cell killing [5, 11] -14.4% | activity, negative = cell killing [5, 12] -7.18% | Potency [6]

CC1(C)O[C@@H]2C[C@H]3[C@@H]4C[C@H](F)C5=CC(=O)CC[C@]5(C)[C@H]4[C@@H](O)C[C@]3(C)[C@]2(C(=O)CO)O1
inactive: Potency [1] | Potency [2] | Potency [3] | Potency [4] | activity, negative = cell killing [5, 7] -16.9% | activity, negative = cell killing [5, 8] -8.1% | activity, negative = cell killing [5, 9] -28% | activity, negative = cell killing ([5]; at 21.3 µM (top of the series), tumour line A) -15.3% | Potency [6]

Cc1c(C(C)C)c(=O)n(-c2ccccc2)n1C
inactive: Potency [1] | Potency [2] | Potency [3] | Potency [4] | activity, negative = cell killing [5, 10] -4.08% | activity, negative = cell killing [5, 11] -9.96% | activity, negative = cell killing [5, 13] -22.1% | activity, negative = cell killing [5, 12] -13.8% | Potency [6]

OC[C@H]1O[C@H](O[C@]2(CCl)O[C@H](CCl)[C@@H](O)[C@@H]2O)[C@H](O)[C@@H](O)[C@H]1Cl
inactive: Potency [1] | Potency [2] | Potency [3] | Potency [4]

NC(=O)C(=O)N/N=C/c1ccc([N+](=O)[O-])o1
inactive: Potency [1] | Potency [2] | Potency [3] | Potency [4] | activity, negative = cell killing [5, 12] 10.3%
active: Potency ([5]; tumour line A) 35.5 µM

OC[C@@H](O)[C@@H](O[C@@H]1O[C@H](CO)[C@H](O)[C@H](O)[C@H]1O)[C@H](O)[C@@H](O)CO
inactive: Potency [1] | Potency [2] | Potency [3] | Potency [4] | activity, negative = cell killing [5, 10] -6.48% | activity, negative = cell killing [5, 11] -4.42% | activity, negative = cell killing [5, 13] -40.2% | activity, negative = cell killing [5, 12] -3.02% | Potency [6]

CCCCCCCCCCCCCCNCCO
inactive: Potency [1] | Potency [2] | Potency [3] | Potency [4]

CC(=O)N/N=C/c1ccc([N+](=O)[O-])o1
inactive: Potency [1] | Potency [2] | Potency [3] | Potency [4]

Cc1c(F)c(N2CCNC(C)C2)cc2c1c(=O)c(C(=O)O)cn2C1CC1 (configuration not stated)
inactive: Potency [1] | Potency [2] | Potency [3] | Potency [4] | activity, negative = cell killing [5, 10] -3.48% | activity, negative = cell killing [5, 11] 3.74% | activity, negative = cell killing [5, 13] -33% | activity, negative = cell killing [5, 12] -2.18% | Potency [6]

Cc1cccn2c(=O)c(-c3nnn[nH]3)cnc12
inactive: Potency [1] | Potency [2] | Potency [3] | Potency [4] | activity, negative = cell killing [5, 10] -8.75% | activity, negative = cell killing [5, 11] -11.1% | activity, negative = cell killing [5, 13] -23.8% | activity, negative = cell killing [5, 12] -18.6% | Potency [6]

O=C(OCCOCCO)c1ccccc1Nc1cccc(C(F)(F)F)c1
inactive: Potency [1] | Potency [2] | Potency [3] | Potency [4] | activity, negative = cell killing [5, 7] -19.4% | activity, negative = cell killing [5, 8] 0.602% | activity, negative = cell killing [5, 9] -4.96%

CNC(=O)CN(CCN(CCN(CC(=O)[O-])CC(=O)NC)CC(=O)[O-])CC(=O)[O-].O.[Gd+3]
active: Potency ([5]; tumour line A) 35.5 µM
inactive: Potency [1] | Potency [2] | Potency [3] | Potency [4] | activity, negative = cell killing [5, 10] 8.28% and -4.12% | activity, negative = cell killing [5, 11] 7.83% and 10.5% | activity, negative = cell killing [5, 13] -5.02% | activity, negative = cell killing [5, 12] -11.8% and -0.805% | Potency [6]

COC(=O)C1=C(C)NC(C)=C(C(=O)O[C@@H]2CCCN(Cc3ccccc3)C2)[C@@H]1c1cccc([N+](=O)[O-])c1
inactive: Potency [1] | Potency [2] | Potency [3] | Potency [4]

N[C@H](Cc1c[nH]c2ccccc12)C(=O)O
inactive: Potency [1] | Potency [2] | Potency [3] | Potency [4] | activity, negative = cell killing [5, 13] 21.7% | activity, negative = cell killing [5, 12] 0.799%
active: Potency ([5]; tumour line B) 35.5 µM

O=C(Nc1ccc(Cl)c(Cl)c1)C1CC1
inactive: Potency [1] | Potency [2] | Potency [3] | Potency [4] | activity, negative = cell killing [5, 10] -26.9%
active: Potency ([5]; tumour line A) 28.2 µM | Potency ([5]; tumour line C) 23.1 µM | Potency ([5]; tumour line D) 20 µM

Cc1cc2c(cc1CC(=O)c1sccc1S(=O)(=O)Nc1onc(C)c1Cl)OCO2
inactive: Potency [1] | Potency [2] | Potency [3] | Potency [4]

CC1=C(C(=O)OC(C)C)C(c2cccc([N+](=O)[O-])c2)C(C(=O)OC2CN(C(c3ccccc3)c3ccccc3)C2)=C(N)N1 (configuration not stated)
inactive: Potency [1] | Potency [2] | Potency [3] | Potency [4]

CCCCN1CCCC1C(=O)Nc1c(C)cc(C)cc1C (configuration not stated)
inactive: Potency [1] | Potency [2] | Potency [3] | Potency [4] | activity, negative = cell killing [5, 10] -5.63% | activity, negative = cell killing [5, 11] -4.43% | activity, negative = cell killing [5, 12] -15.9% | Potency [6]
active: Potency ([5]; tumour line A) 22.4 µM

CCN1CCCC1=O
inactive: Potency [1] | Potency [2] | Potency [3] | Potency [4] | activity, negative = cell killing [5, 10] -8.97% | activity, negative = cell killing [5, 11] 9.06% | activity, negative = cell killing [5, 13] -27.1% | activity, negative = cell killing [5, 12] 2.13% | Potency [6]

CC(=O)CC(c1ccc([N+](=O)[O-])cc1)c1c(O)c2ccccc2oc1=O (configuration not stated)
inactive: Potency [1] | Potency [2] | Potency [3] | Potency [4] | activity, negative = cell killing [5, 7] 0.914% | activity, negative = cell killing [5, 8] -11% | activity, negative = cell killing [5, 9] -16.8%

O=C(Nc1ccc(Oc2ccc(Cl)cc2)c(Cl)c1)c1cc(I)cc(I)c1O
inactive: Potency [1] | Potency [2] | Potency [3] | Potency [4]
